Screening results from PubChem BioAssay.
An excerpt weighted towards active compounds, which were near 1.8% of everything screened.
pCIP destab – lowers stability of the mouse p/CIP coactivator protein. Q05BA5. F442A p/CIP-EGFP cells, EGFP fluorescence, 16 h. decrease of EGFP signal, % at 10 µM. 0.01% of 290,000 active;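 active = EGFP signal decrease of at least 30% at 10 µM or well 3 SD below plate mean, unless failing retest; inactive = the rest, including hits failing retest or dose response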
NadD inh – NadD (S. aureus) enzyme inhibition; purified NadD enzyme, colorimetric absorbance read-out; inhibition, % at 20 µM; 0.78% of 360,000 active; in the data active = inhibition above about 26%
SUMO HTRF inh – inhibitors of human SUMOylation (UBC9). HTRF SUMOylation assay, SAE1/SAE2 + UBC9, in vitro. inhibition, % at 35 µM. 0.36% of 290,000 active. AID 2006; in the data active = inhibition above about 50%, passing the limit was not always enough
PHOSPHO1 block – PHOSPHO1 (human) inhibition. Q8TCT1. recombinant PHOSPHO1, absorbance phosphatase assay. inhibition, % at 13.3 µM. 1.1% of 290,000 active; in the data active = inhibition above about 60%
Starred values were filed as active, the others as inactive; . = no result given.

SMILES | pCIP destab | NadD inh | SUMO HTRF inh | PHOSPHO1 block
COC(=O)c1c(NS(=O)(=O)c2ccc3ccccc3c2)sc2c1CCCC2 | -12 | 8 | 5 | 71*
CCOc1ccc(S(=O)(=O)NN)cc1 | -7 | -1 | 9 | 92*
COc1ccccc1-n1nnnc1SCC(=O)Nc1cc(C)on1 | -18 | 0 | -16 | -10
O=c1c2ccccc2c2ccccc2c(=O)n1CC1CCCO1 (centres undefined) | 3 | 0 | 13 | -2
N#CC1=C2SCC(O)(c3ccccc3)N2C(=O)CC1c1cccs1 (centres undefined) | -7 | 1 | -9 | 14
N#Cc1c(N)n(-c2cccc(C(=O)O)c2)c2nc3ccccc3nc12 | -28 | -6 | 60* | -1
COc1ccc2c(c1)c(CC(=O)Nc1ccc(C(C)=O)cc1)c(C)n2C(=O)c1ccc(Cl)cc1 | -1 | 19 | -5 | 7
CC(C)(C)S(=O)N1Cc2cc(C(=O)NCc3ccc(Oc4ccccc4)cc3)nc(-c3cccc(-c4cc5ccccc5o4)c3)c2[C@@H]1CCO (some centres undefined) | . | 32* | . | .
O=c1[nH]c(CSc2nc3ccccc3s2)nc2ccccc12 | -17 | -5 | 9 | 11
O=C1c2ccccc2CCC12OC2c1ccc([N+](=O)[O-])cc1 (centres undefined) | . | -2 | . | .
CCOC(=O)c1c(S(=O)(=O)NCC(=O)NCc2ccccc2Cl)c(C)n(C)c1C | 8 | -8 | -10 | 62*
O=C(Nc1ccc(O)cc1)c1ccc(NC(=O)C2CCCO2)cc1 (centres undefined) | -23 | -4 | -2 | 66*
CN(C(=O)COC(=O)COc1ccc2ccccc2c1)c1ccccc1 | . | -10 | . | .
Cc1ccc(S(=O)(=O)C/N=C(/NC(=S)N(c2ccccc2)c2ccccc2)c2ccccc2)cc1 | 6 | 0 | -9 | 66*
CC(C)CNC(=O)COC(=O)c1c2c(nc3ccccc13)/C(=C\c1cccs1)CC2 | . | 12 | . | .
COc1ccccc1CNC(=O)COC(=O)c1cccc(S(=O)(=O)N2CCCCC2)c1 | -5 | -4 | 9 | 48
C=CCSc1nc(-c2ccc(OC)cc2)c(C#N)c(=O)n1CC=C | 1 | -7 | 6 | 60*
CCc1nnc(NC(=O)CSc2nnc(-c3c[nH]c4ccccc34)n2CCOC)s1 | -8 | 2 | 28 | 60*
Cc1ccc(OCCSc2nc3ccccc3n2CCC(=O)O)c(C(C)C)c1 | . | 2 | . | .
C=CCNC(=S)NNC(=O)c1cccn(Cc2cccc(Cl)c2)c1=O | -2 | -3 | 34 | 79*
CCn1ccnc1CN(C)Cc1nc(-c2ccccc2)no1 | -8 | -5 | 6 | 60*
COc1cc2[nH]c(=O)n(C3CCCCC3)c(=O)c2cc1OC | -12 | -7 | 11 | -4
O=C1NC(Cc2ccc(O)cc2)c2nc3ccc(F)cc3c(=O)n2-c2cc3ccccc3cc21 (centres undefined) | . | 12 | . | .
CCCCCn1c(N)c(C#N)c2nc3ccccc3nc21 | -2 | 2 | 88* | 10
Cc1cc(C)nc(NS(=O)(=O)c2ccc(N=Cc3c(C)[nH]n(-c4ccccc4)c3=O)cc2)n1 | -2 | 12 | 13 | 11
SMILES | pCIP destab | NadD inh | SUMO HTRF inh | PHOSPHO1 block
Cn1c(Cc2cccs2)nnc1SCC(=O)N1CCCc2ccccc21 | -12 | -2 | 9 | 12
O=C(NNC(=O)c1ccccc1Cl)c1csc(N2CCOCC2)n1 | . | 5 | . | .
Cc1ccc(/C([O-])=C(/C(=S)NCc2ccco2)[n+]2ccccc2)cc1 | -18 | . | 18 | 100*
O=C(c1cccc(C(=O)N2CCN(Cc3ccccc3)CC2)c1)N1CCN(Cc2ccccc2)CC1 | -6 | 2 | 18 | -14
S=c1[nH]nc(Cc2ccccc2)n1Cc1ccco1 | -8 | -3 | 9 | 25
O=C(O)C1CCC2CCCC21 (centres undefined) | . | 3 | . | .
CC1=C(C(=O)Nc2ccccc2)C(c2ccco2)C(C#N)=C(SCC(=O)Nc2cccc(C)c2C)N1 (centres undefined) | -2 | 11 | 10 | 14
O=C(CSc1nnc(CNc2ccc(F)cc2)n1Cc1ccco1)N1CCOCC1 | -3 | -5 | 27 | 88*
O=C1C(Cc2ccccc2)Nc2ncnc(N3CCc4ccccc4C3)c2N1Cc1ccc(Cl)cc1 (centres undefined) | . | 63* | . | .
O=C(O)CC1(c2ccc(F)cc2)C2CC3CC(C2)CC1C3 (centres undefined) | -11 | -1 | 3 | 50
COc1ccccc1-c1c(C#N)c(N)nc2c1CCc1ccccc1-2 | -17 | 13 | 98* | 1
O=c1c2c(nc3c(-c4cccc(Br)c4)c[nH]n13)CCCC2 | -5 | 18 | 4 | 62*
Cn1cccc1/C=N/n1c(-c2ccc(Cl)cc2Cl)n[nH]c1=S | -2 | 10 | 16 | 77*
